Reference: PubChem BioAssay (EPA / NIEHS)
Active and inactive are the calls of the source. The calls were made as follows: active = hit-call score of the fitted dose curve at least 0.9, where 1 is the maximum; inconclusive = response in the unintended direction; inactive = score below 0.9.

These compounds were tested against rat CYP3A2, Cyp3a2 (gene 266682) (UniProt P05183) (assay: NVS_ADME_rCYP3A2: NovaScreen (NVS) CYP450-related Enzyme Activity (ADME) Assay for rat CYP3A2 (AID 2283128)).
Protocol: NVS_ADME_rCYP3A2 is a biochemical, single-readout assay that uses extracted gene-proteins in a cell-free assay. Measurements were taken 0.5 hour after chemical dosing in a 96-well plate.NVS_ADME_rCYP3A2 is one of one assay component(s) measured or calculated from the NVS_ADME_rCYP3A2 assay. It is designed to make measurements of enzyme activity, a form of enzyme reporter, as detected with fluorescence intensity signals by Fluorescence technology.Data from the assay component NVS_ADME_rCYP3A2 was analyzed into 1 assay endpoint. This assay endpoint, NVS_ADME_rCYP3A2, was analyzed in the positive analysis fitting direction relative to Acetonitrile as the negative control and baseline of activity. Using a type of enzyme reporter, loss-of-signal activity can be used to understand changes in the enzymatic activity as they relate to the gene Cyp3a2. Furthermore, this assay endpoint can be referred to as a primary readout, because this assay has produced multiple assay endpoints where this one serves a enzymatic activity function. To generalize the intended target to other relatable targets, this assay endpoint is annotated to the cyp intended target family, where the subfamily is xenobiotic metabolism.
Binding assays used specific radioligands (tritiated, iodinated) with non-radioactive competitive displacement ligands in agonist or antagonist protocols (as indicated) and various reference compounds and inhibitors to titrate specific binding to receptors and transporters. Most enzyme assays (CYPs, kinases, phosphatases, proteases, HDACs) used recombinant protein and specific substrates (fluorescence mostly, some colorimetric and radioactive) and inhibitors, followed by a biochemical separation of substrate and product. All assays for the biochemical HTS were initially run in duplicate at a single concentration (10 uM for CYP450 assays and 25 uM for all others). Assay-chemical combinations meeting a pre-defined threshold (e.g., 30% inhibition and other criteria defined below) were then run in singleton concentration-response format with maximum concentration of 20 uM for CYPs and 50 uM for all others. Each assay was run with positive and negative controls, and concurrent controls on every plate. The follow-up (secondary) screen tested active chemical-pairs in concentration series, as well as a few additional assays not tested in the primary screen, some selected negative inactives, and several cases re-run in the concentration series for confirmatory purposes.

Chain of rat CYP3A2, Cyp3a2 (gene 266682) (P05183 whole entry, looked up): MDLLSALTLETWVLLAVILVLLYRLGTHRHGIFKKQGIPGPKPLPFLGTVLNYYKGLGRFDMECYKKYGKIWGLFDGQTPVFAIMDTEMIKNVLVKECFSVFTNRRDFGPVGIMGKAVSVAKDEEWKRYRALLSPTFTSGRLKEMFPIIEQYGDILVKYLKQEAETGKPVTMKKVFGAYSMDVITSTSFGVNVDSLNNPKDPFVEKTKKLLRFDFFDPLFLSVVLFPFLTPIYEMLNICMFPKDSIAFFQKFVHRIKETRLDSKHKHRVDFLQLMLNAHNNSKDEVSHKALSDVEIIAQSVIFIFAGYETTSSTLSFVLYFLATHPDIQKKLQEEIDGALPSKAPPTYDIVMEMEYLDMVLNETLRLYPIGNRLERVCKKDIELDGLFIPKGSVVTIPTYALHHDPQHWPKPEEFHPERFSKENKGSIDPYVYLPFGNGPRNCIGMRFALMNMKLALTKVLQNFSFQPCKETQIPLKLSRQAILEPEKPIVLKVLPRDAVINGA

| SMILES | AC50 | outcome |
| --- | --- | --- |
| O=C(Nc1ccccc1)Nc1ccnc(Cl)c1 | 6440 nM (active) | – |
| C=CCC1=C(C)C(OC(=O)C2C(C=C(C)C)C2(C)C)CC1=O (centres undefined) | 6870 nM (active) | – |
| CCOP(=S)(OCC)SCn1c(=O)oc2cc(Cl)ccc21 | 518 nM (active) | – |
| CO/C=C(/C(=O)OC)c1ccccc1Oc1cc(Oc2ccccc2C#N)ncn1 | 6600 nM (active) | – |
| CS/C(C)=N/OC(=O)N(C)SN(C)C(=O)O/N=C(\C)SC | 3390 nM (active) | – |
| C=CCC1=C(C)[C@@H](OC(=O)[C@@H]2[C@@H](C=C(C)C)C2(C)C)CC1=O | 7550 nM (active) | – |
| COc1ccc(C(c2ccc(OC)cc2)C(Cl)(Cl)Cl)cc1 | – | inactive |
| CCOC(=O)CC(SP(=S)(OC)OC)C(=O)OCC (centres undefined) | 306 nM (active) | – |
| CCCN(CCC)c1c([N+](=O)[O-])cc(S(N)(=O)=O)cc1[N+](=O)[O-] | 2670 nM (active) | – |
| OC(c1ccc(Cl)cc1)(c1cncnc1)c1ccccc1Cl (centres undefined) | 5570 nM (active) | – |
| CC1COC(Cn2cncn2)(c2ccc(Oc3ccc(Cl)cc3)cc2Cl)O1 (centres undefined) | 1350 nM (active) | – |
| CCON=C(CC)C1=C(O)CC(c2c(C)cc(C)cc2C)CC1=O (centres undefined) | 3000 nM (active) | – |
| CN(C)C(=S)SSC(=S)N(C)C | 2420 nM (active) | – |
| Cc1ccc(-c2c(Cl)nc(C#N)n2S(=O)(=O)N(C)C)cc1 | 1100 nM (active) | – |
